Screens: PubChem, National Center for Advancing Translational Sciences (NCATS)
This is one part of a sample in which hits are shown more often than they occur.
RE007 growth inh – less growth of the S. pombe RE007 Vpr strain | Potency, µM (top dose mostly 92.2 µM), inactives show top-dose activity change, negative = less growth, usual class: inhibitors | S. pombe RE007 Vpr strain, BacTiter-Glo ATP luminescence, 24 h | AID 651644 | 0.21% of 360,000 active; active means well fitted falling curve with a large enough effect; inconclusive means small, poorly fitted or top-dose-only effect; inactive means no such curve, though single readings can be large or run the other way; further: potency means the concentration at half of the fitted maximal effect; on the % scale 0 is the no-effect control and ±100 the full control effect; nearly all actives have a fitted effect of over 50% in size
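Fission yeast RE007 carrying one integrated HIV-1 vpr copy, seeded at OD 0.01 in PMG+AL medium with 23 nL pinned compound. Grown 24 h at 30 degrees; viability read by BacTiter-Glo luminescence after 5 min.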
TbPYK inhibitor – T. brucei pyruvate kinase inhibition | Q57TT1 | TbPYK enzyme, Kinase-Glo Plus ATP luminescence, 45 min | Potency, µM (titrated, usually from 76.8 µM), for inactives: at the highest dose activity, negative = inhibition, most hits filed as inhibitors | 0.12% of 410,000 active; further: potency means the concentration at half of the fitted maximal effect; on the % scale 0 is the no-effect control and ±100 the full control effect; nearly all actives have a fitted effect of over 50% in size
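In this concentration-response screen, enzyme-free wells defined baseline while DMSO plates tracked drift. Each reaction combined TbPYK, substrate, compound and 130 uM ADP for 45 min at room temperature. Kinase-Glo Plus luminescence gave the signal.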
Shiga inhibitor – blocks Shiga toxin action in Vero cells; inhibition, % at 38.7 µM; AID 2315; Vero cells, Shiga toxin protein synthesis inhibition reporter; 9.2% of 290,000 active; in the data active means inhibition mostly above about 28%, no sharp cut-off; inactive means mostly below about 43%; further: 0% is about no effect
LmPK inhibitor – blocks Leishmania mexicana pyruvate kinase activity; Q27686; purified LmPK, Kinase-Glo ATP luminescence, 1 h; Potency, µM (top dose mostly 57.5 µM), without a hit: at the top dose activity change, negative = inhibition, usual class: inhibitors; 0.37% of 290,000 active; AID 1721; further: potency means the concentration at half of the fitted maximal effect; on the % scale 0 is the no-effect control and ±100 the full control effect
Target sequence (Q27686 whole entry, looked up): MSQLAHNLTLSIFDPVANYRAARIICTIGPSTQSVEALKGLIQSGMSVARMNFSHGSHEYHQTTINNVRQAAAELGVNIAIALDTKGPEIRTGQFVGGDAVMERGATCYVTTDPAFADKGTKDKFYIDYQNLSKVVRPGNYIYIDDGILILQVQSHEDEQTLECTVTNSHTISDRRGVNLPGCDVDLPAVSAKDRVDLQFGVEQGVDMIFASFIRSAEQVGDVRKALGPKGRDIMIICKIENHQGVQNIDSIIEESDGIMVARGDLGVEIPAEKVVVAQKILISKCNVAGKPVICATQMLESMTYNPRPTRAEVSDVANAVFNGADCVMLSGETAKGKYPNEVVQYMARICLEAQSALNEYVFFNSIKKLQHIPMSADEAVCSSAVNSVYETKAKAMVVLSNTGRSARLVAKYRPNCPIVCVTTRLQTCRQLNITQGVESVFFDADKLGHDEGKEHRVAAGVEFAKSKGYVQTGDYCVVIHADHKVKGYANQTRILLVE
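Screened at intermediate enzyme activity to detect both inhibitors and activators: LmPK at 0.1 nM, with a 0.5 nM enzyme column as activation reference. PEP 0.5 mM, ADP 0.1 mM; ATP detected by luminescence after 1 h.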
FBPA Giardia inh – inhibitors of Giardia lamblia fructose-1,6-bisphosphate aldolase; A8B2U2; purified Giardia FBPA; Potency, µM (titrated, usually from 59.6 µM), for the others: at the highest dose activity, negative = inhibition, hits mostly inhibitors; 0.71% of 290,000 active; further: potency means the concentration at half of the fitted maximal effect; on the % scale 0 is the no-effect control and ±100 the full control effect; nearly all actives have a fitted effect of over 55% in size
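Giardia FBPA (40 nM reagent) was preincubated 10 min at RT with compound (up to 57.5 uM final), then substrate plus GAPDH/TPI/NAD/arsenate coupling system with diaphorase/resazurin was added; resorufin fluorescence (525/598 nm) was read after 20 min.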
Cycloheximide cs – counter-screen hit for Shiga toxin inhibitors, cycloheximide. cell reporter, cycloheximide protein synthesis inhibition counterscreen. max response, %. 12% of 300,000 active; in the data active means max response mostly above about 13%, no sharp cut-off; inactive means mostly below about 14%; further: read at 38.3 µM for the half of the compounds with a filed dose; 0% is about no effect
Numbers without * were called inactive; [ ] = dose if it differs, or a comment. Unless noted, the call rests on the fitted dose curve; in most records, active means well fitted curve in the direction sought with a large enough effect; inconclusive means small, poorly fitted or top-dose-only effect, or another doubt; inactive means no such curve, though single readings can be large; an effect the other way counts as inactive or inconclusive.

What do the screens show for `Cc1cccc(NC(=S)Nc2ccc(N3CCOCC3)cc2)c1C`?
RE007 growth inh: 25%; TbPYK inhibitor: 35%; Shiga inhibitor: 13; LmPK inhibitor: 6%; FBPA Giardia inh: -15%; Cycloheximide cs: 13*

How did CCCOc1ccc(CNC(=O)CCCN2C(=O)CSc3c2c(C)nn3-c2ccccc2)cc1 do in these assays?
TbPYK inhibitor: -9%

What do the screens show for `O=C(/C=C/c1ccc(F)cc1)NC(=S)Nc1ccccc1`?
RE007 growth inh: -20%; TbPYK inhibitor: 17%; Shiga inhibitor: 34*; LmPK inhibitor: 2%; FBPA Giardia inh: -7%; Cycloheximide cs: 13

What do the screens show for `COc1cc(/C=C2\SC(c3ccc(C)cc3)=NC2=O)cc(OC)c1OC`?
RE007 growth inh: -3%; TbPYK inhibitor: inconclusive; Shiga inhibitor: -4; LmPK inhibitor: inconclusive; FBPA Giardia inh: inconclusive; Cycloheximide cs: -2

How did O=c1c2ccccc2oc2cc(NCCCn3ccnc3)ccc12 do in these assays?
RE007 growth inh: -6%; TbPYK inhibitor: 0%; Shiga inhibitor: 24*; LmPK inhibitor: -1%; FBPA Giardia inh: 9%; Cycloheximide cs: 24*

What do the screens show for `CC(=O)N1CCc2cc(S(=O)(=O)NC(CC(C)C)C(=O)NCCc3ccc(C)cc3)ccc21` (centres undefined)?
TbPYK inhibitor: 8%

What do the screens show for `O=C(Nc1nc2ccccc2[nH]1)C1CCCC1`?
RE007 growth inh: 5%; TbPYK inhibitor: 0%; Shiga inhibitor: 81*; LmPK inhibitor: -10%; FBPA Giardia inh: 1%; Cycloheximide cs: 60*

How did CC1(C)S[C@@H]2[C@H](NC(=O)C(C(=O)Oc3ccc4c(c3)CCC4)c3ccccc3)C(=O)N2[C@H]1C(=O)O (some centres undefined) do in these assays?
TbPYK inhibitor: 1%

What do the screens show for `CS(=O)(=O)c1ccccc1C(=O)Nc1ccc(-c2nc3ccccc3o2)cc1`?
RE007 growth inh: -11%; TbPYK inhibitor: -23%; Shiga inhibitor: 65*; LmPK inhibitor: 7%; FBPA Giardia inh: -2%; Cycloheximide cs: 31*

What do the screens show for `N#CCSc1ccc(-c2nc3ccccc3[nH]2)cn1`?
RE007 growth inh: -29%; TbPYK inhibitor: 0%; Shiga inhibitor: 44*; LmPK inhibitor: 25µM*; FBPA Giardia inh: -12%; Cycloheximide cs: 29*

What do the screens show for `COc1ccc(O[C@H]2C=C[C@@H](c3ccccc3)O[C@H]2COC(=O)NCc2cccc3ccccc23)cc1`?
FBPA Giardia inh: -1%[12.9 µM]

What do the screens show for `CC(=O)Nc1ccc2c(c1)OCCOCCOc1cc(NC(C)=O)ccc1OCCO2`?
RE007 growth inh: 0%; TbPYK inhibitor: -3%; Shiga inhibitor: -6; LmPK inhibitor: 0%; FBPA Giardia inh: inconclusive; Cycloheximide cs: -2

How did O=C(Nc1ccc(CSc2ccccc2)cc1)c1ccco1 do in these assays?
RE007 growth inh: -4%; TbPYK inhibitor: -5%; Shiga inhibitor: 96*; LmPK inhibitor: -5%; Cycloheximide cs: 46*

What do the screens show for `CCOC(=O)c1ccc(N=Cc2c(O)c3ccccc3oc2=O)cc1`?
RE007 growth inh: -1%; TbPYK inhibitor: -8%; Shiga inhibitor: -8; LmPK inhibitor: 3%; FBPA Giardia inh: -7%; Cycloheximide cs: -6

Results for O=C1CCCN1CCC1CCN(C2CC(=O)N(c3ccc(F)cc3)C2=O)CC1 (centres undefined) ?
RE007 growth inh: 32µM*; TbPYK inhibitor: 4%; Shiga inhibitor: -11; LmPK inhibitor: 1%; FBPA Giardia inh: 8%; Cycloheximide cs: -2

What do the screens show for `CCc1ccc(NC(=O)N(Cc2c[nH]c3ccccc23)C2CCCCC2)cc1`?
TbPYK inhibitor: 2%

Results for Cc1ccc(NC(=O)N2CCCC(c3ccccc3)C2)cc1 (centres undefined) ?
RE007 growth inh: 8%; TbPYK inhibitor: 0%; Shiga inhibitor: 26; LmPK inhibitor: -2%; FBPA Giardia inh: -8%; Cycloheximide cs: 22*

Results for COc1cccc(C(=O)N2CCn3c2nc2ccccc23)c1 ?
RE007 growth inh: -1%; TbPYK inhibitor: -2%; Shiga inhibitor: 34; LmPK inhibitor: 1%; FBPA Giardia inh: 8%; Cycloheximide cs: 24*

How did CC(O)(c1ccc(Cl)cc1)c1ccc(Cl)cc1 do in these assays?
Shiga inhibitor: 7; FBPA Giardia inh: 0%; Cycloheximide cs: 3
